# Hit rate of the full screen: of about 1,900 compounds, fewer than 10 were called active. Not shown: some 6% with an inconclusive outcome.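 The calls were made as follows: active = Wild-type ribosome reporter drop at least double the humanized mutant ribosome reporter drop, growth loss under a set limit; inconclusive = no clear call, values can overlap the other calls; inactive = the rest.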 These entries were drawn from the full list.
# Assay: growth inhibition of wild-type GFP E. coli, dose response, H69 mutant RFP, cherry-pick (AID 977621);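 also: wild-type GFP and H69 mutant RFP strains grown together 50/50 in each well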
# Conditions: E. coli wild-type GFP strain growth, fluorescence, 24 h; series mostly up to 50 µM
row,Structure (SMILES),outcome
1,O=C(Nc1cccc(Cl)c1)N1C[C@@H]2[C@H](c3ccccc31)[C@H](CO)N2Cc1ccncc1,inactive
2,CNC(=O)c1ccsc1NC(=O)c1ccc(S(=O)(=O)N2CCc3ccccc32)cc1,inactive
3,Cc1ccccc1S(=O)(=O)NC(=O)C1(C)CCN1C(=O)C1(c2ccc(Cl)cc2)CC1 (configuration not stated),inactive
4,CCc1c(N=O)c(-c2ccccc2)n(O)[n+]1[O-],inactive
5,CCc1cc2cc(OC)ccc2nc1SCC(=O)Nc1cc(OC)c(OC)cc1C(=O)O,inactive
6,CC1CCCC(NC(=O)COC(=O)[C@@H]2CC(O)CN2S(=O)(=O)c2ccc3c(c2)OCCO3)C1C (some centres not stated),inactive
7,Cn1cc(CCC(=O)NCc2ccc3c(c2)OCO3)c2ccccc21,inactive
8,C[C@@H](Nc1nc(-c2ccccc2)nc2c1oc1ccccc12)C(=O)O,inactive
9,CC(=O)Nc1ccc(CNc2nc(NCCN(C)C)nc3cc(-c4ccccc4)sc23)cc1,inactive
10,Fc1cccc(Cl)c1CSc1ccc(-c2ccco2)nn1,inactive
11,Cc1ccc(C(=O)NCC(=O)OCC(=O)Nc2cccc(S(=O)(=O)N3CCCC3)c2)cc1C,inactive
12,Cc1cc(C)cc(NC(=O)c2cccc(NC(=O)C3C4CC5OC(=O)C3C5C4)c2)c1 (configuration not stated),inactive
13,Cc1ccc(OCCCC(=O)NC(C)c2ccccc2)c(C)c1 (configuration not stated),inactive
14,Cc1nn(C(C)(C)C)c(OC(=O)CC(C)C)c1S(=O)(=O)c1ccccc1,inactive
15,O=C(NCCc1csc(-c2ccccc2)n1)c1ccccc1F,inactive
16,Cc1cccc(NC(=O)c2nc(S(=O)(=O)Cc3ccccc3)ncc2Cl)c1,inactive
17,Cc1ccc(-c2c[n+](CC(=O)Nc3ccccc3)c3n2CCC3)cc1,inactive
18,COc1ccc(C(C)=O)cc1COc1ccc(Cl)c(C)c1,inactive
19,COc1cccc(S(=O)(=O)N2CCCCN3[C@H](C2)[C@H](c2ccc(C#CC(C)C)cc2)[C@@H]3CO)c1,inactive

row,Structure (SMILES),outcome
1,COc1ccc2c(c1)c1ncn(Cc3ccccn3)c(=O)c1n2C,inactive
2,O=C(Nc1nnc(Cc2ccc(Cl)cc2)s1)c1ccncc1,inactive
3,Cc1ccc2c(N)c(C(=O)c3ccccc3)sc2n1,inactive
4,Cc1onc(-c2ccccc2Cl)c1C(=O)OCC(=O)c1ccccc1,inactive
5,COc1ccc(CN(C)C[C@H]2Oc3ccc(NS(=O)(=O)c4ccc(Cl)cc4)cc3CC(=O)N([C@@H](C)CO)C[C@H]2C)cc1,inactive
6,Cc1ccc(F)c(NC(=O)CCOc2ccccc2C)c1,inactive
7,COc1ccccc1N1CCN(Cc2ccc(OC)c3ccccc23)CC1,inactive
8,CC1CCCN(c2ccc(C(=O)NCCc3ccccc3)cn2)C1 (configuration not stated),inactive
9,COc1ccc(C2=NN(C(=O)c3cccnc3)C(c3ccccc3)C2)cc1 (configuration not stated),inactive
10,Cc1ncoc1C(=O)NCCC(c1ccccc1)c1ccccc1,inactive
11,OCCN(Cc1ccccc1)Cc1ccc(Cl)cc1,inactive
12,Cc1ccccc1-n1nnnc1SCCCC(=O)c1ccc(F)cc1,inactive
13,CCN(CC)C(=O)c1sc2nc(-c3ccccc3)ccc2c1N,inactive
14,CCn1c(NC(=O)c2nn(C)cc2Br)nc2ccccc21,inactive
15,Cc1ccc(S(=O)(=O)N2CC(=O)Nc3ccccc32)cc1C,inactive
16,COC(=O)c1cc(C)sc1NC(=O)CC1Nc2ccccc2NC1=O (configuration not stated),inactive
17,O=C(NCCc1ccccc1)c1cccc(NC(=O)c2ccccc2)c1,inactive
18,C[C@@H]1CN([C@@H](C)CO)C(=O)c2cc(NS(=O)(=O)c3ccccc3)ccc2O[C@@H]1CN(C)Cc1ccc(C(=O)Nc2ccccc2N)cc1,inactive

# Source: PubChem BioAssay AID977621 (Broad Institute, 2014)
